Shown are actives, neighbours in structure and some others; about 18% of the full set was active somewhere.
TGFb inhibitor: qHTS for Inhibitors of TGF-b. 410,000 tested, 1.2% active. HepG2 CAGA-GFP TGF-b/SMAD3 reporter, GFP fluorescence, 18 h; TGF-beta stimulated, 500 pg/mL final. Potency, µM (titrated, usually from 46.1 µM), for inactives: at the top dose activity, negative = inhibition, usual class: inhibitors; further: potency means the concentration at half of the fitted maximal effect; on the % scale 0 is the no-effect control and ±100 the full control effect; nearly all actives have a fitted effect of over 65% in size
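HEPG2 CAGA-GFP cells (1000/well, DMEM with 1% FBS) were pre-incubated 2 h at 37 degrees C, given compound by pin tool, then stimulated with TGF-beta at 500 pg/mL final for 18 h before per-cell GFP fluorescence imaging.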
TDP1 block: qHTS Assay for Inhibitors of Tyrosyl-DNA Phosphodiesterase (TDP1) | Tyrosyl-DNA phosphodiesterase 1 (Homo sapiens), Q9NUW8 | recombinant TDP1, AlphaScreen DNA substrate cleavage | Potency, µM (doses to about 130 µM), inactives show at the highest dose activity change, negative = inhibition, actives largely listed as inhibitors | 350,000 tested, 0.28% active; further: potency means the concentration at half of the fitted maximal effect; on the % scale 0 is the no-effect control and ±100 the full control effect; nearly all actives have a fitted effect of over 40% in size
Target sequence (Q9NUW8 whole entry, looked up): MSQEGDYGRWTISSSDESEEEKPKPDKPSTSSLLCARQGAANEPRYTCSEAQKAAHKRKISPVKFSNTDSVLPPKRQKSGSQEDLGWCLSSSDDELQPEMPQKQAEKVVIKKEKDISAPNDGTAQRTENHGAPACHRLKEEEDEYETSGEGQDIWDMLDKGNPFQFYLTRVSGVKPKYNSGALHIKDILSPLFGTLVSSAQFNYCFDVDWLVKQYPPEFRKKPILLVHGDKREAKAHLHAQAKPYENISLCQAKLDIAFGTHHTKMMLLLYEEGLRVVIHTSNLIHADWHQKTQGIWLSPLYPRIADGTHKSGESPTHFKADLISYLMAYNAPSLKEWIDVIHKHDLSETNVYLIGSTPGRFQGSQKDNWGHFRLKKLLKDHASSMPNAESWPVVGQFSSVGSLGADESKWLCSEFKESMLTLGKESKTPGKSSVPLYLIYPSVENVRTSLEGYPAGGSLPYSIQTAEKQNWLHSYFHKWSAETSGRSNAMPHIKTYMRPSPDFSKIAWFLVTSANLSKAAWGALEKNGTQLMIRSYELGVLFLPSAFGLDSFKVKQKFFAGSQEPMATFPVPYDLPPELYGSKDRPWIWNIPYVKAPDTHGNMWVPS
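Tdp1 1 nM final; 15 min RT w/ cpd; substrate 15 nM, 5 min; beads 10 ug/ml, 10 min; AlphaScreen read. Neg ctrl: no enzyme.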
IL-1B inflam inh: qHTS for Inhibitors of Inflammasome Signaling: IL-1-beta AlphaLISA Primary Screen; THP-1 LPS/ATP IL-1B secretion, AlphaLISA, 16 h; hits give low values; activity change, % at 57.5 µM; 360,000 tested, 4.7% active; AID 743279, 2014; in the data active means activity change below about -50%; inconclusive means mostly about -30% to -49%; further: on the % scale 0 is the no-effect control and ±100 the full control effect
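THP-1 cells pretreated 1 hr with compounds (up to 57.5 uM final), then stimulated with LPS (250 ng/mL final) plus ATP (1.25 mM final); secreted IL-1B measured by AlphaLISA after 16 hr, decreased signal indicating inhibition.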
HepG2 tox: qHTS for Inhibitors of TGF-b: Cytotox Counterscreen; HepG2 CAGA-GFP viability, ATP luminescence, 18 h; Potency, µM (titrated, usually from 46.1 µM), for inactives: at the highest dose activity change, negative = cytotoxicity, usual class: cytotoxic; 410,000 tested, 0.76% active; AID 588856, 2011; further: potency means the concentration at half of the fitted maximal effect
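HepG2 CAGA-GFP cells (1000/well, DMEM with 1% FBS) received compound, then TGF-beta at 500 pg/mL final, and were incubated 18 hours at 37 degrees C. Viability was read by CellTiter-Glo luminescence. Media-only wells were set as complete cell-killing and DMSO as no toxicity.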
DT40 TDP1 no CPT: qHTS for Inhibitors of human tyrosyl-DNA phosphodiesterase 1 (TDP1): qHTS in cells in absence of CPT. AID 686978, 2013. 420,000 tested, 15% active. DT40 Tdp1-/- hTDP1 cells, no CPT, ATP luminescence, 48 h. Potency, µM (highest dose often 46.2 µM), for the others: top-dose activity change, negative = growth inhibition, hits mostly inhibitors; further: potency means the concentration at half of the fitted maximal effect; on the % scale 0 is the no-effect control and ±100 the full control effect; nearly all actives have a fitted effect of over 55% in size
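A cellular qHTS used chicken DT40 cells lacking endogenous Tdp1 but carrying stably transfected human TDP1. Compounds were applied without camptothecin, and cell growth kinetics were judged by ATP-dependent luminescence after ≥48 hr.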
DT40 TDP1 CPT: qHTS for Inhibitors of human tyrosyl-DNA phosphodiesterase 1 (TDP1): qHTS in cells in presence of CPT; AID 686979, 2013; 420,000 tested, 12% active; chicken DT40 Tdp1-/-;hTDP1 cells + 20 nM CPT, ATP luminescence, 48 h; Potency, µM (top dose mostly 46.2 µM), for the others: top-dose activity change, negative = growth inhibition, actives largely listed as inhibitors; further: potency means the concentration at half of the fitted maximal effect; on the % scale 0 is the no-effect control and ±100 the full control effect; nearly all actives have a fitted effect of over 55% in size
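Chicken DT40 Tdp1-/- cells stably complemented with human TDP1 were seeded at 400 cells/well in medium containing 20 nM camptothecin, exposed to pin-transferred compounds, and grown at 37 °C for at least 48 hr. Viability was read as ATP luminescence.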
Numbers without * were called inactive; i = inactive; u = inconclusive; x = not tested or not shown; [ ] = dose if it differs, or a comment. Unless noted, the call rests on the fitted dose curve; in most records, active means well fitted curve in the direction sought with a large enough effect; inconclusive means small, poorly fitted or top-dose-only effect, or another doubt; inactive means no such curve, though single readings can be large; an effect the other way counts as inactive or inconclusive.

SMILES	TGFb inhibitor	TDP1 block	IL-1B inflam inh	HepG2 tox	DT40 TDP1 no CPT	DT40 TDP1 CPT
O=C(O)C1C=CC(C(=O)O)c2ccccc21 (centres undefined)	-11%	x	0	-72%	-1%	0%
CS(=O)(=O)c1ccc(NC(=O)C2CCCN(C(=O)c3ccc(Cl)cc3)C2)cc1 (centres undefined)	-12%	3%	22	-29%	u	-27%
CCn1c(C)c(C(C)=O)c(N2CCN(C(c3ccccc3)c3ccccc3)CC2)nc1=S	u	-3%	-185*	-27%	6.5µM*	9.2µM*
O=C(CSc1n[nH]c(-c2ccccc2)n1)Nc1ncccn1	-16%	-3%	-7	5%	-10%	11%
COC(=O)N1CCC2(CC1)CCN(C(c1ccccc1)c1ccccc1)CC2	x	x	x	x	u	-6%
O=C(Cc1c(Cl)cccc1Cl)N1CCN(S(=O)(=O)c2cccs2)CC1	14%	2%	8	19%	u	21µM*
CC(=O)C1C(=O)C=C(c2cccs2)CC1c1ccccc1 (centres undefined)	16%	0%	-14	4%	u	14%
CCCCOc1ccc(NC(=O)CSc2ccc(C(=O)O)cn2)cc1	-3%	-2%	x	8%	11%	-2%
CC1(C)OC(=O)C(=Cc2ccc(-c3ccc(S(N)(=O)=O)cc3)o2)C(=O)O1	u	x	-7	-27%	u	u
Clc1ccc(COn2c(-c3ccc(Cl)cc3)nc3ccccc32)cc1	-6%	0%	-26	-4%	u	u
Cc1ccc(-c2cccc(C3CC=CC4C3C(=O)N(Cc3ccccc3)C4c3cc(C)ccc3F)c2)cc1 (centres undefined)	-23%	7%	33	-4%	15µM*	16µM*
COc1ccccc1CCNC(=O)c1cc(C2CC2)nc2c1cnn2C(C)C	-8%	-3%	-11	-10%	23µM*	u
CC(=O)Nc1ccc(NC(=O)C2CC(=O)N(C(C)C)C2)cc1 (centres undefined)	2%	x	16	2%	1%	18%
CC(=O)c1c(N2CCCCC2)nc(=O)n(-c2ccccc2)c1C	0%	-2%	9	-3%	-3%	-4%
O=C(/C=C/c1ccccc1)Nc1nc2n(n1)C(c1ccc(Cl)cc1)C=C(c1ccccc1)N2 (centres undefined)	-8%	3%	x	-11%	23µM*	21µM*
CCOc1ccc(CCNC(=O)c2c(C)nn(-c3ccccc3)c2Cl)cc1OCC	0%	3%	26	-5%	u	16µM*
Cc1ccc(S(=O)(=O)CC(=O)N2CCN(c3nc4c(F)cccc4s3)CC2)cc1	u	0%	x	-12%	18µM*	21µM*
COc1cc(/C=N/Nc2nc(C)cc(C)n2)ccc1OC(=O)c1ccco1	5%	5%	34	-1%	-14%	-24%
Cc1oc(-c2cccc(Cl)c2)nc1CSc1nc2ncccc2[nH]1	5%	0%	x	-20%	21µM*	u
Nc1cc(S(=O)(=O)N2CCCCC2)ccc1Oc1ccccc1	u	11%	4	-9%	10µM*	u
COc1cc(C(=O)Nc2cc(S(C)(=O)=O)ccc2Cl)ccc1OCC(=O)N1CCOCC1	-2%	0%	-12	-8%	-3%	-2%
COCc1c(C(=O)NCCc2ccc(OC(F)F)cc2)oc2ccccc12	u	-11%	-8	-36%	12µM*	13µM*
CCOCC(=O)Nc1c(C(=O)Nc2ccc3c(c2)OCCO3)oc2ccccc12	10%	5%	0	-32%	8.2µM*	u
O=C1C=C(c2cccs2)C[C@H](c2ccccc2)[C@H]1n1nnc([N+](=O)[O-])n1	u	1%	-57*	-47%	2.9µM*	2.6µM*
COc1cccc(-c2nnc3sc(-c4ccccc4)nn23)c1	-1%	2%	-24	-9%	23µM*	u
SMILES	TGFb inhibitor	TDP1 block	IL-1B inflam inh	HepG2 tox	DT40 TDP1 no CPT	DT40 TDP1 CPT
CC(CCc1ccccc1)NC(=O)c1ccc(NC(=O)c2ccccc2)cc1 (centres undefined)	-13%	3%	4	-13%	10µM*	15µM*
Nc1ncnc2c1c(I)cn2C1OC(CO)C(O)C1O (centres undefined)	x	11%	x	x	0.28µM*	0.49µM*
COc1cccc(-c2c(-c3cc(OC)cc(OC)c3)n(C)c3ccc(-c4cnc(N5CCOCC5)nc4)cc23)c1	-21%	4%	18	-1%	23µM*	13µM*
Clc1cc(Br)ccc1OCCCNCc1ccccc1	11µM*	-11%	-101*	13µM*	u	21µM*
COc1ccc(-n2nc([N+](=O)[O-])c(=NCCc3ccc(C)cc3)n2O)cc1	-30%	8%	-27	-19%	u	u
C=CCc1cccc(CNc2nc3ccccc3n2CCC)c1O	u	2%	u	-102%	23µM*	u
Cc1nnc(N2CCN(c3ccc(Cl)cc3)CC2)c2c1nnn2Cc1ccc(F)cc1	1%	5%	x	-4%	2.6µM*	u
COc1ccccc1NC(=O)Nc1nc(CC(=O)Nc2ccc(F)cc2)cs1	0%	1%	-16	-21%	16µM*	u
COC(=O)c1ccc(C(=O)NC2CCCc3c2cnn3-c2cc(F)cc(F)c2)nc1 (centres undefined)	13%	0%	i	-20%	2.1µM*	2.9µM*
CCCN1C=CC(=C/C=C(\C#N)C(=O)OCC)C=C1	x	4%	x	x	x	x
CNC(=S)/N=C/NOCc1ccc(Cl)cc1Cl	14µM*	9%	-51*	-13%	21µM*	u
CCCN(CCC)CCNC(=O)c1cc2c(=O)n(CC)c3ccccc3c2s1	-5%	x	-8	-16%	u	-22%
CCOC(=O)N1CCN(C(=O)CCc2ccccc2)CC1	13%	x	5	6%	-17%	4%

High-throughput results (PubChem)
